Results published in PubChem BioAssay.
Several values for one entry are separate records, joined by “and”; a condition that tells them apart may be missing. Equal values may be shown once. Activity calls are given as the source filed them.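 Rule for the calls, unless noted: active = compounds whose cell count with miR-34 switched on is under 0.7 times the count with it off; inactive = the rest.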

Legend:
[1] = viability loss with induced miR-34 in A549 – imaging, A549 dox-inducible miR-34, nuclei and caspase counts, primary screen (AID 1347080); conditions: A549 miR-34 inducible, Hoechst nuclei count, 48 h; note: test concentration not given here
[2] = MELAS cybrid and Rieske KO viability enhancers – cell-based, MELAS cybrids, Rieske KO mouse fibroblasts, CellTiter-Glo, primary screen (AID 1508586;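 active = mean z-score across replicates of 1.96 or higher in either the MELAS or the Rieske mutant cell line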;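 note: test concentration not given here; z relative to plate mean and SD of compound and empty wells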); conditions: low glucose
[3] = galactose survival enhancers in mitochondrial complex I cybrids – cell-based, galactose medium, ATP luminescence, primary screen (AID 1645843;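 active = z-score of at least 1.8 in each of two replicates, scored against plate mean and spread of sample wells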;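 note: positive z means more ATP and so rescue of galactose-driven cybrid death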); conditions: complex I mutant cybrid cells, 72 h, stronger effect = higher value
[4] = stronger effect = lower value, cell number ratio, induced over uninduced
[5] = measured here: relative caspase fold change +Dox/-Dox
[6] = measured here: total cells with miR-34 induction, stronger effect = lower value
[7] = measured here: total cells without miR-34 induction
[8] = MELAS cybrid survival, CellTiter-Glo 48 h, stronger effect = higher value
[9] = Rieske KO mouse fibroblast survival, CellTiter-Glo 72 h

Structure (SMILES)	fold change [1, 4]	fold change [1, 5]	cell count [1, 6]	cell count [1, 7]	z-score [2, 8]	z-score [2, 9]	z-score [3]
Cc1nsc(NC(=O)NC2Cc3ccccc3C2)n1	0.755 (inactive)	2.05	7330	9710	0.128 (inactive)	-0.355	2.51 (active)
Cc1nnc(NC(=O)NCC(c2ccccc2)c2ccccc2)s1	0.837 (inactive)	0.947	7790	9310	0.623 (inactive)	1.94	1.01 (inactive)
COc1ncccc1-c1cnn(CC(=O)Nc2cc(-c3ccccn3)nn2C)c1	0.961 (inactive)	0.557	9520	9900	-0.417 (inactive)	0.201	-0.56 (inactive)
CN(C)CCc1c[nH]c2ccc(CC3COC(=O)N3)cc12 (stereo not given)	0.908 (inactive) and 0.936 (inactive)	1.13 and 0.401	9680 and 7960	10700 and 8510	-0.0653 (inactive)	0.00529	0.625 (inactive)
COc1cc(N2CCN(Cc3ccccc3F)C(=O)C2)ncn1	0.848 (inactive)	1.97	6780	7990	-0.24 (inactive)	-0.349	-0.475 (inactive)
CC(C)(O)c1ccccc1CCC(SCC1(CC(=O)O)CC1)c1cccc(C=Cc2ccc3ccc(Cl)cc3n2)c1 (stereo not given)	0.925 (inactive) and 0.834 (inactive)	1.67 and 2.27	8950 and 7950	9680 and 9540	-0.195 (inactive)	-0.136	0.25 (inactive)
COc1ccccc1-c1cnn(CC(=O)Nc2cc(C)nn2C)c1	0.86 (inactive)	2.23	7820	9090	0.116 (inactive)	-1.22	-0.56 (inactive)
COc1ccc2[nH]cc(CCC(=O)O)c2c1	0.879 (inactive)	0.282	8310	9460	0.323 (inactive)	-0.35	0.275 (inactive)
NS(=O)(=O)c1ccc(C(=O)NCCn2cccn2)cc1	0.945 (inactive)	1.97	9500	10100	-0.281 (inactive)	-0.563	-0.555 (inactive)
Cc1nc2ccc(-c3ncnc4sccc34)cc2c(=O)[nH]1	0.886 (inactive)	1.29	9390	10600	0.107 (inactive)	0.235	-0.465 (inactive)
CCCn1ncc(-c2ccnc(NCc3cc(CC)no3)n2)c1C	0.843 (inactive)	1.57	6710	7960	-0.178 (inactive)	-0.0436	-0.59 (inactive)
Cc1ccc(-n2cc(-c3nc4c(cnn4Cc4cccnc4)[nH]3)cn2)cc1	0.858 (inactive)	2.02	7150	8340	0.697 (inactive)	0.0385	-0.445 (inactive)
Cc1nn(C)cc1-c1ccnc(NCc2nc(Cc3ccccc3)no2)n1	0.883 (inactive)	1.22	8680	9840	-0.288 (inactive)	-0.167	-0.52 (inactive)
Nc1ccc(CCC(=O)O)cc1	0.96 (inactive)	0.255	9320	9710	0.558 (inactive)	-0.0102	1.27 (inactive)
Cc1ccc(NC(=O)NCCSCc2ccc(CN(C)C)o2)cc1Cl	0.882 (inactive)	0.585	6630	7520	0.133 (inactive)	-0.401	-1.04 (inactive)
CC(C)n1cc(-c2cc(C(=O)N(C)Cc3ccncc3)c3cc(F)ccc3n2)cn1	0.953 (inactive)	1.49	7910	8290	-1.09 (inactive)	0.3	-0.295 (inactive)
CCCn1ncc(NC(=O)Cn2cc(C)c(-c3cccc(Cl)c3)n2)n1	0.851 (inactive)	1.04	7170	8420	-0.0413 (inactive)	-0.435	1.05 (inactive)
O=C(O)Cc1cc(=O)[nH]c(=O)[nH]1	0.898 (inactive)	0.239	8760	9760	0.622 (inactive)	-0.242	-0.13 (inactive)
NC(=O)NC(CCC(=O)O)C(=O)O (stereo not given)	0.857 (inactive)	0.229	8940	10400	0.385 (inactive)	-0.000429	0.4 (inactive)
CN1CCN(Cc2cccc3cccnc23)CC1CCO (stereo not given)	0.928 (inactive)	1.86	8360	9010	0.709 (inactive)	-1.63	-0.585 (inactive)
Cc1nn(C)cc1-c1ccnc(N2CCCN(c3ccc(F)cc3)CC2)n1	0.74 (inactive)	1.79	3170	4290	-0.739	2.39	0.77 (inactive)
Cc1nsc(NC(=O)NC2CCc3ccccc3C2)n1 (stereo not given)	0.899 (inactive)	1	3190	3550	-0.269 (inactive)	-0.339	1.48 (inactive)
CCC(C)(C)c1nnc(NC(=O)NCc2ccco2)s1	0.9 (inactive)	1.07	8900	9890	0.377 (inactive)	-0.396	3.32 (active)

Structure (SMILES)	fold change [1, 4]	fold change [1, 5]	cell count [1, 6]	cell count [1, 7]	z-score [2, 8]	z-score [2, 9]	z-score [3]
Cc1nn(C)c(C)c1-c1ccnc(N(C)Cc2cc(-c3ccccn3)no2)n1	0.81 (inactive)	1.13	6820	8420	-0.553 (inactive)	0.716	-0.45 (inactive)
NCC1OC(OC2C(CO)OC(OC3C(O)C(N)CC(N)C3OC3OC(CO)C(O)C(O)C3N)C2O)C(N)C(O)C1O (stereo not given)	0.908 (inactive)	0.282	9400	10400	0.577 (inactive)	-0.435	0.725 (inactive)
NS(=O)(=O)c1ccc(C(=O)NCc2ccccc2)cc1	0.871 (inactive)	0.5	8310	9540	0.51 (inactive)	-0.575	0.795 (inactive)
O=C(O)c1ccc(-c2cc(Cl)ccc2Cl)o1	0.874 (inactive)	0.439	8600	9840	-0.277 (inactive)	0.0393	0.44 (inactive)
CN1CCN(Cc2cccc(Oc3ccccc3)c2)CC1CCO (stereo not given)	0.916 (inactive)	1.42	8810	9620	-0.228 (inactive)	-0.0315	-0.55 (inactive)
CN1CCC(CN(C)Cc2ccc(-c3nc(-c4cccnc4)cc(=O)[nH]3)cc2)CC1	0.831 (inactive)	1.62	8360	10100	0.139 (inactive)	0.0765	-0.51 (inactive)
COc1cccc(-c2noc(Cc3ccc4c(c3)OCO4)n2)c1	0.929 (inactive)	1.11	9000	9680	0.523 (inactive)	0.163	2.67 (active)
CCCCS(=O)(=O)CCC(=O)O	0.879 (inactive)	0.837	8330	9470	-0.282 (inactive)	-0.71	-0.155 (inactive)
Cc1csc(CNc2nccc(-c3cnn(-c4ccccc4)c3)n2)n1	0.775 (inactive)	1.81	4550	5870	-0.292 (inactive)	0.283	-0.175 (inactive)
CCn1c2ccccc2c2cc(CNC)ccc21	0.848 (inactive)	0.773	7330	8640	0.644 (inactive)	-0.0619	-0.915 (inactive)
O=C(CC1=CCCCC1)NCc1ccon1	0.939 (inactive)	1.22	9490	10100	0.26 (inactive)	-0.5	-0.49 (inactive)
O=C(O)CC(O)CC(O)C=Cc1c(C2CC2)nc2ccccc2c1-c1ccc(F)cc1 (stereo not given)	0.905 (inactive) and 0.948 (inactive)	0.849 and 0.847	771 and 1550	852 and 1630	1.33 (inactive)	-0.125	-1.86 (inactive)
CC(C)c1nc(CN(C)C(=O)NC(C(=O)NC(Cc2ccccc2)CC(O)C(Cc2ccccc2)NC(=O)OCc2cncs2)C(C)C)cs1 (stereo not given)	0.948 (inactive) and 0.95 (inactive)	1.44 and 0.946	7230 and 6000	7630 and 6320	-0.434 (inactive)	0.643	-0.03 (inactive)
CCOC(=O)c1cc2ccc(O)cc2oc1=O	0.98 (inactive)	0.374	10300	10500	0.534 (inactive)	-0.345	0.595 (inactive)
Cc1nc(-c2ccnc(N)n2)cn1Cc1c(Cl)cccc1Cl	0.853 (inactive)	0.94	7950	9330	-0.789 (inactive)	0.727	-0.225 (inactive)
O=C(Nc1n[nH]c(-c2ccccc2)n1)N1CCN(c2ccc(F)cc2)CC1	0.826 (inactive)	1.21	6770	8190	-0.373	4.03	0.11 (inactive)
OCCCc1cn(C2CCN(c3nn4cnnc4c4ccccc34)CC2)nn1	0.902 (inactive)	1.35	8970	9940	0.105 (inactive)	-0.51	-0.54 (inactive)
Nc1nc(Nc2cccc(Cl)c2)sc1C(=O)c1ccc(F)cc1	0.868 (inactive)	0.635	7020	8090	1.64 (inactive)	0.109	-2.28 (inactive)
COc1ccc(CN(C)C(=O)Nc2nc(C)n(C)n2)c2cccnc12	0.889 (inactive)	0.916	8870	9980	0.16 (inactive)	-0.562	-0.55 (inactive)
COc1ccc2c(c1)CCN(C(=O)Nc1n[nH]c(-c3ccco3)n1)C2	0.87 (inactive)	1.45	7950	9130	0.18	3.56	0.245 (inactive)
CC(c1cccc(O)c1)N(C)C (stereo not given)	0.895 (inactive)	0.805	8630	9640	-0.0784 (inactive)	-0.273	0.205 (inactive)
CNc1nc(-c2cccc(OC)c2)ncc1F	0.868 (inactive)	1.04	8700	10000	0.0888 (inactive)	-0.0676	-0.485 (inactive)
